Only some compounds are listed: those with a hit (about 4.2% of all), similar ones and a draw of the others.
TCR act: Activators of T cell receptors: qHTS campaign; primary human leukocytes, anti-CD3, IL-2 HTRF, 48 h; AID 504894, 2011; Potency, µM (highest dose often 9.22 µM), without a hit: top-dose activation of IL-2 secretion, hits mostly activators; 330,000 tested, under 10 active; further: % of control where 0% means no effect
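Readout: HTRF IL-2, Eu-cryptate/d2 antibody pair, 320nm excitation, 665nm emission. Stimulus: a-CD3 beads, no co-stimulation. Cells: primary human leukocytes. Exposure: 48 hr with compound.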
uPA generation: qHTS for Inhibitors of Cell Surface uPA Generation. cell surface uPA generation assay, qHTS. 330,000 compounds, 0.31% hits. Potency, µM (highest dose often 38.3 µM), for the others: at the highest dose activity change, negative = inhibition, hits mostly inhibitors. AID 540303, 2011; active means well fitted inhibition curve with a large enough effect; inconclusive means small, poorly fitted or top-dose-only effect; inactive means no such curve, though single readings can be large or run the other way; tested in mouse RAW 264.7 cells; further: potency means the concentration at half of the fitted maximal effect; on the % scale 0 is the no-effect control and ±100 the full control effect; nearly all actives have a fitted effect of over 55% in size
ClpP mod: qHTS Assay for Activators of ClpP | 340,000 compounds, 1.9% hits | ATP-dependent Clp protease proteolytic subunit (Bacillus subtilis (strain 168)), P80244 | Potency, µM (doses to about 57.5 µM), for inactives: at the top dose activity change, negative = active | purified B. subtilis ClpP, FRET peptide cleavage, 20 min | AID 651965, 2013; active means well fitted falling curve with a large enough effect; inconclusive means small, poorly fitted or top-dose-only effect; inactive means no such curve, though single readings can be large or run the other way; further: potency means the concentration at half of the fitted maximal effect; the source files actives as falling curves though it sought activators and does not explain the sign; nearly all actives have a fitted effect of over 65% in size
Target sequence (P80244 whole entry, looked up): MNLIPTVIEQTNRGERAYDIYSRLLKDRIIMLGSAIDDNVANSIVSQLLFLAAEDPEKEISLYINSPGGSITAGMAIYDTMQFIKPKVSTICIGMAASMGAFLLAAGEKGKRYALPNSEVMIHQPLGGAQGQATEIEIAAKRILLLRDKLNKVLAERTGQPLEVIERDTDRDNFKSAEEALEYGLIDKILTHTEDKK
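FRET quenching reversal measured ClpP activation: 10 microg/mL B. subtilis ClpP at pH 8 with the FRET-FV decapeptide, read at 430 nm after 320 nm excitation. The 20-min minus 0-min signal was scaled between DMSO/no-enzyme wells and ADEP (5.8 microM final).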
Sfp inh: qHTS Assay for Inhibitors of Bacillus subtilis Sfp phosphopantetheinyl transferase (PPTase); Biochemical Sfp PPTase activity, qHTS; Potency, µM, inactives show largest response in the series, negative = inhibition, actives largely listed as inhibitors; 310,000 compounds, 3.5% hits; AID 1490, 2009;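 further: the enzyme is Sfp with the accession as filed and its product quenches rhodamine fluorescence; potency means the concentration at half of the fitted maximal effect; 0% = enzyme reaction without inhibitor and -100% = no enzyme wells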
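Compounds were incubated with enzyme (final 15 nM) for 15 min at room temperature before substrate addition started the reaction. Fluorescence at 525 nm excitation, 598 nm emission was recorded immediately and after 30 minutes.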
The depositor's hits bear a star; ? = inconclusive; . = not tested or not shown; ! = not active in a repeat; [ ] = another dose, or the depositor's remark. Unless noted, the call rests on the fitted dose curve; in most records, active means well fitted curve in the direction sought with a large enough effect; inconclusive means small, poorly fitted or top-dose-only effect, or another doubt; inactive means no such curve, though single readings can be large; an effect the other way counts as inactive or inconclusive.

SMILES	TCR act	uPA generation	ClpP mod	Sfp inh
CCN1CCN(CCCNC(=O)Cn2c(-c3cccs3)cc3cc(Cl)ccc32)CC1	.	.	31.6µM*	.
N#Cc1ccc(NC(=O)COCc2cc(-c3ccco3)on2)cc1	.	.	-0.4%	.
COc1ccc(N2CCN(S(=O)(=O)CCNC(=O)Cc3ccc(Cl)cc3)CC2)cc1	.	.	-3.0%	.
COc1cc(/C=N/NC(=O)c2cccnc2)cc2c1OCO2	1.3%	-22.7%	-0.9%	0.5%
Cc1ccc(CNC(=O)C23CN(Cc4ccccc4)CC2C(c2ccc([N+](=O)[O-])cc2)=NO3)cc1 (stereo not given)	-0.9%	23.8%	-0.3%	39.8µM*
COc1ccc(-c2nc3oc4cc(OC)ccc4c(=O)c3c(=O)n2Cc2ccco2)cc1	-1.8%	0.5%	-10.6%	25.1µM*
COc1ccccc1NC(=O)c1cc2ccccc2o/c1=N\O	-2.1%	0.1%	-5.1%	50.1µM*
CCOc1ccccc1N(C)S(=O)(=O)c1ccc2[nH]cc(C(=O)N(CCOC)CCOC)c(=O)c2c1	-3.8%	2.4%	.	19.5%
COC(=O)C1=C(C)N(Cc2ccco2)C(=O)/C1=C\c1ccc([N+](=O)[O-])cc1	-3.0%	-6.5%	1.2%	20µM*
N#Cc1cc2c(nc1SCc1cccnc1)CCCCC2	-0.2%	-11.3%	-5.3%	79.4µM*
O=c1c2ccccc2oc2cc(-c3ccc4[nH]ccc4c3)ccc12	9.8%	?	-2.8%	.
CCOC(=O)c1sc(N)c(C(=O)Nc2ccccc2)c1C	-6.7%	10.0%	-4.1%	20µM*
Fc1cccc(-n2c(-c3ccco3)nc3nc4ccccc4nc32)c1	-4.4%	7.2%	?	15.9%
Cc1c(Cl)cccc1-n1ncc(C(=O)NC2CCCC2)c1C1CCN(C(=O)OC(C)(C)C)CC1	.	.	0.8%	.
Cc1[nH]n(-c2cccc3ccccc23)c(=O)c1/C=N/c1sc2c(c1C#N)CCC2	0.7%	2.5%	-1.0%	79.4µM*
COc1ccccc1-c1nnc2sc(-c3ccc(N(C)C)cc3)nn12	-0.6%[46.1 µM]	-5.3%	25.1µM*	8.8%
Nc1nc(CSc2nc3ccccc3[nH]2)cs1	2.6%	-2.0%	-1.5%	44.7µM*
CSCSC1=C(C#N)C(c2ccc(Cl)cc2)C(C(C)=O)=C(C)N1 (stereo not given)	.	.	.	10µM*
O=C(CN1C(=O)CCC1=O)Nc1nc(-c2ccc3ccccc3c2)cs1	-0.3%	7.0%	-3.1%	8.1%
Fc1ccc(-n2c(-c3ccco3)nc3nc4ccccc4nc32)cc1	6.0%	-4.8%	?	5.4%
CCOc1ccc(CCNC(=O)CSc2cc(=O)n(CC)c3ccccc23)cc1OCC	-2.9%[46.1 µM]	-2.4%	31.6µM*	26.9%
COc1ccc(OC)c(CCNC(=O)Cn2nc(C)c3c(C)n(-c4ccc(C)cc4)nc3c2=O)c1	0.8%	-12.9%	.	-22.7%
CCOc1c2ccoc2nc2c(OC)c(OC)ccc12	-2.8%	?	4.0%	-14.9%
CCCOC(=O)c1ccc(NC(=O)C2C3C=CC(O3)C2C(=O)O)cc1 (stereo not given)	1.2%	-2.9%	-1.1%	79.4µM*
C=CCNc1sc(C(=O)c2cccs2)c(N)c1C#N	4.9%[46.1 µM]	-5.2%	-2.1%	5.5%
SMILES	TCR act	uPA generation	ClpP mod	Sfp inh
CCOC(=O)Cc1ccc(NC(=O)N2CC(CC)Oc3ccccc32)cc1 (stereo not given)	.	.	1.1%	.
COc1ccc(Br)cc1C(=O)Nc1ccc(-c2nc3cc(Cl)ccc3o2)cc1	.	.	-10.4%	.
O=S(=O)(c1ccc(F)cc1)N1CCN(Cc2cc3c(cc2Br)OCCO3)CC1	-3.3%	17.4%	-0.1%	.
O=C1CCC(C(=O)N2CCCCCC2)CN1CCc1ccc(Cl)cc1 (stereo not given)	-2.7%	-0.7%	0.4%	15.6%
CCOc1ccccc1NC(=O)CC1Nc2ccccc2NC1=O (stereo not given)	16.2%	-11.2%	25.1µM*	5.6%
COC(=O)c1c(N2C(=O)CC(Sc3ncccc3C(=O)O)C2=O)sc(C)c1C (stereo not given)	3.5%	-6.7%	.	89.1µM*
O=C1Nc2cc(Cl)cnc2N2CCCC12 (stereo not given)	2.9%[46.1 µM]	3.0%	-8.1%	50.1µM*
Cc1ccc2nc(SC(Cc3cc(Cl)ccc3Cl)C(=O)O)[nH]c2c1 (stereo not given)	.	.	0.9%	.
Cc1cc(=O)oc2cc(OCC(=O)OCC(=O)Nc3ccccc3F)ccc12	-0.8%	-5.3%	.	16.7%
CC1(C)Cc2c(c(-c3ccco3)[nH]c(=O)c2C#N)CS1	-2.0%	-2.8%	-16.5%	-89.1%
COCCNC(=O)c1c(-c2ccccc2)c(-c2ccccc2)nn(C)c1=O	.	.	1.2%	.
CCOc1ccc(-c2nc(CN(Cc3ccccc3)C[C@@H]3CCC(=O)N3)c(C)o2)cc1	-2.5%	1.2%	.	79.4µM*
COCCN=C1Sc2nc3c(C)cccc3cc2CN1Cc1ccco1	-8.8%	-2.0%	5.8%	20µM*
CC1CCC(NC(=O)CN2CCN(S(=O)(=O)c3ccc(Br)s3)CC2)CC1 (stereo not given)	.	.	-3.5%	.
C=CCN1c2ccccc2[C@]23C[C@@H](C(=O)OC)N(C(=O)c4cccs4)C2=NC(C(=O)OC)=C(C(=O)OC)[C@H]13	1.8%	6.31µM*	-2.6%	11.0%
O=C(Cn1c(=O)n(Cc2nc(-c3ccccc3)no2)c(=O)c2cc3c(cc21)OCO3)Nc1ccccc1	.	.	17.8µM*	.
Cc1ccc(-c2ccc(C(=O)O)[nH]2)cc1	1.4%	-3.3%	?	-1.9%
O=C(c1ccc(CN2CCc3ccccc3C2)cc1)N1CCN(c2ccccc2)CC1	-14.9%[46.1 µM]	-1.2%	31.6µM*	-11.0%
COc1ccc(-n2c(SCC(=O)N/N=C/c3ccccc3OCC(=O)O)nc3ccccc3c2=O)cc1	-0.5%	22.4%	-1.3%	?
CCOc1ccc(C(=O)Nc2ccc3[nH]ncc3c2)cc1	.	5.01µM*	-6.8%	10.2%
COc1ccc(-n2c(SCC(=O)C(C)(C)C)nc3c(sc(=S)n3-c3ccccc3)c2=O)c(OC)c1	-0.3%	10.2%	0.5%	3.55µM*
COc1ccccc1-n1c(=O)n(C)c2c(C(N)=O)nc(-c3cccc(OC)c3OC)nc21	.	.	0.0%	.
O=C(CCN1CCN(c2ccccc2)CC1)N/N=C/c1ccc(O)c(O)c1O	3.4%	15.5%	-4.2%	8.91µM*
O=S(=O)(c1cccc(Cl)c1)N1CCN(c2nc(-c3cccs3)nc3ccccc23)CC1	.	.	14.1µM*!	.
CCCOc1ccc(-c2nc(C#N)c(N3CCC(C(N)=O)CC3)o2)cc1	2.5%	.	14.1µM*	5.1%
Cc1ccc(NC(=O)Cn2c(CCC(=O)O)ccc2-c2cccs2)cc1Cl	4.9%	2.2%	-26.7%	39.8µM*

Compound activity deposited in PubChem by National Center for Advancing Translational Sciences (NCATS).
